The list shows a part of the results. Inconclusive results are not listed. Values without a mark were called inactive. The source made the active and inactive calls. Calls follow the shape of the dose curve; as a rule, active = well fitted inhibition curve with a large enough effect; inconclusive = small, poorly fitted or top-dose-only effect, or another doubt; inactive = no such curve, though single readings can be large or run the other way.
Potency is read from the fitted curve at half-maximal effect.

Sequence of 4'-phosphopantetheinyl transferase ffp (Bacillus subtilis) (Q9F4F7 whole entry, looked up): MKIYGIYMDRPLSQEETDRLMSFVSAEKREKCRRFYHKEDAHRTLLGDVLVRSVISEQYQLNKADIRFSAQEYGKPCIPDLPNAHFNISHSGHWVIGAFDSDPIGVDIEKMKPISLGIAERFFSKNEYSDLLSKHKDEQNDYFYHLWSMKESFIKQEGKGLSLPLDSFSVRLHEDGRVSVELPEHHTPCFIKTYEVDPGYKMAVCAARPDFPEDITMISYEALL

The target in the test is 4'-phosphopantetheinyl transferase ffp (Bacillus subtilis) (UniProt Q9F4F7). Briefly: Confirmation qHTS Assay for Inhibitors of Bacillus subtilis Sfp phosphopantetheinyl transferase (PPTase). Particulars: Sfp PPTase enzymatic assay, qHTS titration; series mostly up to 114 µM; activity change, negative = inhibition: at the top concentration. An excerpt:
The covalent attachment of a phosphopantetheinyl (4'-PP) arm to a variety of synthases and other proteins is a key posttranslational protein modification. The 4'-PP is installed on the proteins post-translationally from coenzyme A (CoA) on a conserved serine residue by action of phosphopantetheinyl transferase (PPTase) enzymes. Phosphopantetheinylation is essential for synthase activity, and removal of the PPTase gene precludes natural product synthesis in microorganisms, or in the case of fatty acid biosynthesis, renders the organism unviable. PPTase enzymes belong to a distinct structural superfamily. Within bacteria, these enzymes are grouped into two classes based upon primary structure, the AcpS-Type and Sfp-Type PPTases.
Sfp-type PPTases, corresponding to an activator of surfactin production in Bacillus subtilis, are responsible for modifying type I polyketide and nonribosomal peptide synthases of prokaryotes. Sfp-type PPTases are responsible for the activation of a variety of pathogen-associated virulence factors. Among these compounds are toxins such as mycolactone from Mycobacterium ulcerans, siderophores such as vibriobactin from Vibrio cholerae or mycobactin from Mycobacterium tuberculosis, as well as the mycolic acids which form the waxy cell wall of Mycobacteria. The biosyntheses of these natural products are considered attractive targets for drug design.
In search of small molecule Sfp-PPTase inhibitors, a fluorescence quenching assay was developed for detection of Bacillus subtilis Sfp-PPTase enzymatic activity in a miniaturized high-throughput format. The consensus ybbr acceptor peptide […] was N-terminally labeled with Black Hole Quencher-2 (BHQ-2) and used in combination with rhodamine-labeled coenzyme A as a co-substrate.
Inhibition of Sfp-PPTase was detected by recording the fluorescence intensity change over a 30-minute reaction period at a 525 nm excitation and 598 nm emission. Reagents were supplied by Michael Burkart and Timothy Foley, University of California at San Diego.
Assay Submitter: Michael Burkart, University of California, San Diego
Screening Center PI: Austin, C.P.
Screening Center: NIH Chemical Genomics Center [NCGC]
Assay Buffer: 50 mM Hepes-Na pH 7.6, 10 mM MgCl2, 0.01% Nonidet P-40, and 0.01% BSA.
3 uL of Sfp-PPTase enzyme (final concentration 15 nM) and 1 uL of substrate mixture (final concentration for rhodamine-CoA and BHQ-2-YbbR 5 uM and 12.5 uM, respectively) dispensed in columns 1, 2, 5 - 48. Columns 1 and 2 used to generate neutral control (uninhibited reaction)
Three uL of reagents, consisting of buffer (in columns 3 and 4 as negative control) and Sfp-PPTase (in columns 1, 2, 5 - 48) were dispensed into 1,536-well Greiner black solid bottom plate. Compounds (23 nL) were transferred via Kalypsys pintool equipped with 1,536-pin array. The plate was incubated for 15 min at room temperature, followed by the addition of 1 uL substrate to start the reaction. The plate was then centrifuged at 1000 rpm for 15 seconds, and the fluorescence intensity recorded on a ViewLux High-throughput CCD imager (Perkin-Elmer) using standard BODIPY optics (525 nm excitation and 598 nm emission). The plate was then incubated for 30 minutes, and a second read on the ViewLux was performed. The fluorescence intensity difference over the 30-minute period was used to calculate the respective reaction rate for each well.
A general note: qHTS replaces the single test concentration by a dilution series.
As for `CCCOC(=O)Nc1sc2c(c1C(=O)OCC)CCC2`, the Potency was 29.6 µM (active).

As to `c1ccc(-c2nc(NCc3ccco3)c3ccccc3n2)cc1`, the “activity change, negative = inhibition” value was -5.44%.

As for `Cc1nn2c(c1-c1ccccc1)N=C(c1ccco1)CC2c1ccccc1` (configuration not stated), the Potency is 37.3 µM (active).

For `COc1ccc(OCc2nnc3n2N=C(c2ccccc2)C(CC(=O)O)S3)cc1` (configuration not stated), the Potency is 2.35 µM (active).

For `NC(=O)c1c(NC(=O)CSc2nnc(-c3ccco3)n2N)sc2c1CCCC2`, the Potency is 14.8 µM (active).

For `O=c1[nH]c2ccccc2n2c(-c3ccccc3)nnc12`, the Potency was 2.1 µM (active).

`CC(C)(C)c1nnc(NC(=O)C2c3ccccc3Oc3ccccc32)s1`: the Potency is 4.69 µM (active).

As to `Cc1ccc(NC(=O)c2c(NC(=O)CCC(=O)O)sc3c2CCCCC3)cc1`, the Potency was 14.8 µM (active).

Regarding `CCC(c1nnnn1Cc1ccco1)N(Cc1cc2cc(OC)ccc2[nH]c1=O)C1CCCCC1` (configuration not stated), the Potency is 9.37 µM (active).

For `Cc1ccc(/C=C(\C#N)C(=O)Nc2cccc3ncccc23)o1`, the Potency was 26.4 µM (active).

In the case of `OCCN1CCN(C(=S)c2ccc(-c3ccccc3)cc2)CC1`, the Potency was 14.8 µM (active).

In the case of `FC(F)(F)C1CCCN(c2nsc3ccccc23)C1` (configuration not stated), the Potency is 2.1 µM (active).

The record behind these values is PubChem BioAssay AID2701 (National Center for Advancing Translational Sciences (NCATS), 2010).
